Screening data deposited in PubChem BioAssay by several laboratories.
GLD-1 TGE inh = GLD-1/TGE RNA complex disruptors, primary screen, biochemical, fluorescence polarization. Female germline-specific tumor suppressor gld-1 (Caenorhabditis elegans), Q17339. purified GLD-1 + fluorescein TGE RNA. inhibition, % at 5.96 µM. 320,000 compounds, 0.44% hits. AID 2280, 2010;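 active = percent inhibition above a per-plate cutoff, the plate mean of test compounds plus 3 SD, cut at about 30% in these data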;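 note: 0% = DMSO wells with GLD-1 and probe and 100% = wells lacking GLD-1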
Mcl1-Noxa inh = Mcl-1/Noxa binding inhibitors, primary screen, biochemical, TR-FRET, 1536-well. Induced myeloid leukemia cell differentiation protein Mcl-1 (Homo sapiens), Q07820. TR-FRET Mcl-1/Noxa peptide binding, 2 h. inhibition, % at 21.7 µM. 220,000 compounds, 1.5% hits. AID 1022, 2008;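 active = compounds that cut the protein-peptide binding signal by more than 50% relative to plate controls in a single-dose test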;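 note: His-tagged Mcl-1 with rhodamine Noxa BH3 peptide and terbium anti-His antibody; 0% = Mcl-1 plus Noxa peptide wells and 100% = peptide-only wells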
Target sequence (Q07820 whole entry, looked up): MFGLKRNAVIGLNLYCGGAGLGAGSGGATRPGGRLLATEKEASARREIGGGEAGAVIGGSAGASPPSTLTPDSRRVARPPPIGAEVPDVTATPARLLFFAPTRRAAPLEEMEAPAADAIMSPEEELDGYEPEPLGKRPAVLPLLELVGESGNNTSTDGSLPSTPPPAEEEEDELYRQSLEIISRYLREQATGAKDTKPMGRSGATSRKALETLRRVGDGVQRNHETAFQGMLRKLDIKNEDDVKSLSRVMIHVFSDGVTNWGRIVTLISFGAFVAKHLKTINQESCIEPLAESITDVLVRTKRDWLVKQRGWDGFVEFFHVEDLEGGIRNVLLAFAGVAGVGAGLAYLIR
Bcl-xL primary = inhibitors of human Bcl-xL, primary screen, biochemical, fluorescence polarization, HTS. Bcl-2-like protein 1 (Homo sapiens), Q07817. inhibition, % at 10.9 µM. GST-Bcl-xL / FITC-Bim BH3 peptide fluorescence polarization. 320,000 compounds, 0.7% hits. AID 2129, 2009;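 active = inhibition above the mean of all tested compounds plus 3 SD, cutoff set per campaign, cut at about 30% in these data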;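 note: 0% = DMSO wells and 100% = unlabeled Bim-BH3 peptide competitor; inhibitors lower millipolarization by displacing the labeled peptide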
Target sequence (Q07817 whole entry, looked up): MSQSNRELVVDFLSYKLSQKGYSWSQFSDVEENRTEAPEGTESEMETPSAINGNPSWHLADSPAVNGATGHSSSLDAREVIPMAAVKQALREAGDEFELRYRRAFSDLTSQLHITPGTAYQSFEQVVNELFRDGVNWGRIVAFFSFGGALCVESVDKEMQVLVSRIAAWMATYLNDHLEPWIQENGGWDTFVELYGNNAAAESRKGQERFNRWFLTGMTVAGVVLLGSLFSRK
MCL1 BIM primary = inhibitors of MCL1 binding to BIM-BH3, primary screen, biochemical, fluorescence polarization | Induced myeloid leukemia cell differentiation protein Mcl-1 (Homo sapiens), Q07820 | GST-MCL1 / FITC-Bim-BH3 fluorescence polarization | inhibition, % at 10.9 µM | 320,000 compounds, 0.68% hits | AID 2057, 2009;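 active = inhibition above the mean inhibition of all tested compounds plus 3 SD, set per campaign, cut at about 40% in these data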;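 note: 0% = DMSO wells and 100% = unlabeled Bim-BH3 peptide control; higher means more loss of mP so more displacement of Bim peptide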
Mcl1-Bid inh = Mcl-1/Bid binding inhibitors, primary screen, biochemical, TR-FRET, 1536-well | Induced myeloid leukemia cell differentiation protein Mcl-1 (Homo sapiens), Q07820 | TR-FRET Mcl-1/Bid-Dy647 peptide binding | inhibition, % at 21.7 µM | 220,000 compounds, 0.97% hits;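 active = compounds that cut the binding signal by more than half at the single screening dose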;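 note: His-tagged Mcl-1 with europium anti-His antibody binding Bid BH3 peptide; 0% = Mcl-1 plus peptide wells and 100% = peptide-only wells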
Bim-Mcl-1 = inhibitors of Bim peptide binding to Mcl-1, primary screen, biochemical, bead-based flow cytometry, multiplex. inhibition, % at 10 µM. 190,000 compounds, 0.1% hits. Bim peptide-Mcl-1 binding; in the data active = inhibition above about 40%;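 note: 0% = no compound tracer wells and 100% = peptide blocker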
The depositor's hits bear a star; . = no result given. A selection: hits, their analogues and other compounds. The true share with any hit is near 2.3%.

SMILES	GLD-1 TGE inh	Mcl1-Noxa inh	Bcl-xL primary	MCL1 BIM primary	Mcl1-Bid inh	Bim-Mcl-1
CCCCN(C)C(=O)C1CCCN(S(=O)(=O)c2ccc3c(c2)CC(C)N3C(=O)C2CC2)C1 (stereo unspecified)	-3	.	0	-6	.	.
O=C(CCSCCC(=O)NCc1ccco1)NCc1ccco1	5	54*	14	21	-12	-4
NC(=O)c1cc(N2C(=O)C=CC2=O)ccc1Cl	6	68*	10	17	-54	0
Cc1cc(C(=O)N2CCOCC2)n(-c2ccccc2)n1	17	20	21	15	51*	0
CCOC(=O)N1CCN(C(=O)CNS(=O)(=O)c2c(C)cc(C)cc2C)CC1	0	.	6	6	.	.
Cc1nn(C)cc1C1C2=C(CC(C)(C)CC2=O)N(c2ccccc2)C2=C1C(=O)CC(C)(C)C2	14	-5	8	3	-33	-3
O=C(c1ccccc1)N1CCC(c2nc(-c3ccc(S(=O)(=O)N4CCOCC4)cc3)no2)CC1	8	29	2	3	-23	-1
Cc1ccc2c(c1)NC(=O)C(CC(=O)NC1CCCCC1C)O2 (stereo unspecified)	5	25	0	-4	-11	0
Cc1ccc(C)c(NC(=O)C2CCCN2/C=C/C(=O)C(F)(F)F)c1 (stereo unspecified)	-2	-7	2	-5	72*	-2
CCN1CCN(Cc2c(O)ccc3c2O/C(=C\c2ccc(C)cc2)C3=O)CC1	-1	6	40*	29	-5	0
CC1(OC(=O)CCc2ccccc2)C(=O)C=C2C=C(C3CC3)OC=C2C1=O (stereo unspecified)	33*	.	39*	45*	.	.
O=C(O)COc1ccccc1C(Nc1cccnc1)c1cc(Cl)c2cccnc2c1O (stereo unspecified)	.	97*	.	.	78*	-2
Cc1ccccc1-c1nnc(CN2CCN(C(=O)c3ccco3)CC2)o1	-6	.	1	3	.	.
Fc1cccc(F)c1/C=C/c1ccc2ccccc2n1	1	12	-3	-8	23	0
COc1cc(C)c(CNc2ccc(OC)c(OC)c2)cc1C	4	30	36*	31	-11	0
N#Cc1c2c(c(=S)n(-c3ccccc3)c1N)CCCC2	24	44	35*	33	-4	0
Cc1nc(NC(=O)c2ccccc2)sc1-c1csc(Nc2ccc(C(=O)O)cc2)n1	.	90*	.	.	91*	.
Cc1cc(C(=O)N/N=C/c2ccc(O)c(O)c2O)c(C)n1-c1ccccc1	.	73*	.	.	-114	2
O=C(COC(=O)c1cccc(Cl)c1)NCc1ccccc1	2	.	.	.	.	.
COC(=O)C1=C(C)N(Cc2ccco2)C(=O)/C1=C\c1ccc(N(C)C)cc1	-3	54*	4	-7	-66	0
COc1ccccc1-c1nc(SCC(=O)Nc2cc(C)on2)c2c(=O)n(C)c(=O)n(C)c2n1	2	.	5	-2	.	.
O=C(NCc1ccc(F)cc1)Nc1cccc(Cl)c1	0	16	1	-7	0	0
O=C(COC(=O)CNC(=O)c1ccc2c(c1)OCO2)Nc1ncc(Cl)cc1Cl	-1	14	6	9	-5	0
CCS(=O)(=O)N1CCN(C(C)CCc2ccccc2)CC1 (stereo unspecified)	5	91*	6	4	77*	1
O=c1oc2ccccc2nc1/C=C(O)/C=C/c1ccc(F)cc1	-5	22	-14	-34	-48	-2
SMILES	GLD-1 TGE inh	Mcl1-Noxa inh	Bcl-xL primary	MCL1 BIM primary	Mcl1-Bid inh	Bim-Mcl-1
CCCCN(C)C(=O)c1coc(=O)c2ccccc12	3	-16	2	4	94*	-1
O=C(COC(=O)Cn1cnc2ccccc21)Nc1cc(S(=O)(=O)N2CCOCC2)ccc1Cl	8	0	-3	-1	3	.
N#CCCN(C(=O)COC(=O)C12CC3CC(CC(O)(C3)C1)C2)c1ccc(F)cc1	11	.	-15	-18	.	.
O=C1c2ccccc2C(=O)N1c1cccc(-c2csc(Nc3ccc4c(c3)OCO4)n2)c1	11	62*	27	53*	38	1
CCCC1=C(C(=O)OCC)C(c2sccc2C)n2ncnc2N1 (stereo unspecified)	21	5	4	-2	1	.
O=C(O)Cc1sc(Nc2ccc(Cl)cc2)nc1-c1cccs1	.	73*	.	.	-27	-6
CCOc1cc(/C=N/NC(=O)c2cccnc2)cc(Br)c1OCC(N)=O	-5	-2	1	5	-25	0
Cc1cc(C)c(C)c(OCCCn2ccnc2)c1	7	21	6	11	24	-1
N#Cc1ccc(Oc2ccc(S(=O)(=O)N3CCOCC3)cn2)cc1	10	.	0	5	.	.
Oc1ccc(/C=N/Nc2cccc3cccnc23)c(O)c1	-1	62*	8	12	-39	0
C/C=C/C(=O)Nc1cccc(C2=NOC3(C2)C[C@@H](C(N)=O)N(C(=O)c2cc([N+](=O)[O-])cc([N+](=O)[O-])c2C)C3)c1 (stereo partly specified)	1	15	0	1	-2	.
O=C(N/N=C/c1ccc(-c2ccccc2[N+](=O)[O-])o1)c1cccnc1	10	33	22	18	-61	3
NNC(=O)COc1ccc(F)cc1	7	30	-6	4	-12	-2
NC(=S)N/N=C/c1ccc(C(F)(F)F)cc1	2	14	5	11	-99	0
c1ccc(CSc2ccc(-c3cccnc3)nn2)nc1	3	6	7	-1	-3	-2
CC(=O)Oc1ccc(NC(=O)CSc2ccccc2)cc1	3	75*	1	2	8	0
COc1cccc(/C=N/NC(=O)C(=O)N/N=C/c2cccc(OC)c2O)c1O	.	59*	.	.	-71	3
O=C1ON=C(c2ccccc2)/C1=C/c1ccc(O)cc1	-4	.	0	0	.	.
CC(C)N(C(=O)CSc1ccc(S(=O)(=O)N2CCCCC2)cn1)c1ccccc1	5	.	8	7	.	.
